Screens (PubChem)
APP transl inh – APP translation inhibition. hit rate 0.82% among 190,000. SH-SY5Y APP 5'UTR-luciferase reporter, luminescence. inhibition, % at 2 µM. AID 1285;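 active means inhibition above a set limit, derived from the sample mean plus 3 SD, cut at about 45% in these data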
Ba/F3 V617F tox – reduce viability of Ba/F3 cells dependent on JAK2V617F. Ba/F3 EpoR-JAK2V617F viability, ATP luminescence. inhibition, % at 5.6 µM. hit rate 1.1% among 220,000. AID 1446;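 active means inhibition above the campaign mean plus 3 SD over all tested compounds, cut at about 24% in these data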;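 further: cytokine-independent growth of Ba/F3 cells driven by EpoR plus mutant JAK2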
aSyn 5UTR inh – MLPCN primary screen, SNCA 5' untranslated region; alpha-synuclein 5'UTR reporter, inhibitor activity; inhibition, % (tested at 7.5 µM); hit rate 0.82% among 300,000; AID 1813; in the data active means inhibition above about 60%;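 further: H4 neuroglioblastoma cells stably carrying SNCA 5'UTR luciferase fusion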
KLF5 inhibitor – inhibitors of KLF5 expression | inhibition, % at 5 µM | hit rate 0.23% among 290,000 | DLD-1 KLF5 promoter-luciferase reporter, luminescence;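 active means inhibition above a per-plate limit of that plate's mean compound inhibition plus 3 SD, cut at about 60% in these data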;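 further: higher means less KLF5 promoter-driven luciferase light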
IEC-6 tox – counter-screen for KLF5 inhibitors: cytotoxicity in IEC-6 cells; IEC-6 cytotoxicity, luminescence viability; inhibition, % at 5 µM; hit rate 0.78% among 290,000; in the data active means inhibition above about 22%
BaF3 parental – counter-screen for JAK2V617F inhibitors: parental Ba/F3 viability inhibitors. CellTiter-Glo ATP luminescence. inhibition, % at 5.6 µM. hit rate 1.1% among 220,000. AID 1486;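 active means inhibition above a per-campaign cutoff, the mean inhibition of all tested compounds plus 3 SD, cut at about 27% in these data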
Of the large screens only hits and unclear results are named; the others gave an inactive call. This is a sample that favours compounds with a hit; in the whole collection about 2.2% have one here.

COc1ccc(/C=N/NC(=O)c2ccco2)cc1COc1ccc(F)cc1	none (no result: APP transl inh, Ba/F3 V617F tox, BaF3 parental)
CCOc1ccccc1CN1CCC(n2nccc2NC(=O)C2CCCC2)CC1	none (no result: APP transl inh, Ba/F3 V617F tox, BaF3 parental)
COc1ccc(NC(=O)c2oc3ccccc3c2NC(=O)c2ccco2)cc1	BaF3 parental 35
CCOC(=O)Cn1nc(C)c([N+](=O)[O-])c1C	none
COc1cc(OC)c(C2C(C#N)=C(C)NC(C)=C2C#N)c(C(=O)O)c1	none (no result: APP transl inh)
COc1cc(OC)cc(-c2cc3nc(C)c(CCC(=O)O)c(C)n3n2)c1	APP transl inh 78 (no result: aSyn 5UTR inh)
CC(C)COC(=O)/C(C#N)=C/c1cn(Cc2ccccc2)c2ccccc12	aSyn 5UTR inh 80
C/C(=N\Nc1ncc(Cl)cc1Cl)c1ccccn1	APP transl inh 70, aSyn 5UTR inh 101
Oc1ccccc1CN1CCC(C(O)(c2ccccc2)c2ccccc2)CC1	none
COc1cccc(Cn2c(NCc3ccco3)nc3c2c(=O)n(C)c(=O)n3C)c1	Ba/F3 V617F tox 59, BaF3 parental 86
CN(C)CCCN(C(=O)c1ccc(S(=O)(=O)N2CCc3ccccc3C2)cc1)c1nc2ccc(F)cc2s1	aSyn 5UTR inh 99 (no result: APP transl inh, Ba/F3 V617F tox, BaF3 parental)
CCOC(=O)c1ccc(N2CN(CC)CNC2=S)cc1	aSyn 5UTR inh 64
COc1ccc(C(=O)C(CN2CCCC2)c2ccccc2)cc1 (stereo unspecified)	APP transl inh 86, Ba/F3 V617F tox 80, BaF3 parental 29
CN1CCN(C(=S)NC(=O)c2ccc(C(C)(C)C)cc2)CC1	none
CCNc1nc(C)c2cc(Br)c(=O)n(CC)c2n1	aSyn 5UTR inh 76
CCOc1ccc(C(=O)Nc2ccccc2N2CCN(C(=O)c3ccccc3)CC2)cc1[N+](=O)[O-]	none (no result: APP transl inh, Ba/F3 V617F tox, BaF3 parental)
C[N+]1(CC(=O)OCCCC2CCCCC2)CCCC1	none
COc1ccc(C(=O)C[n+]2ccc(N(C)C)cc2)cc1	Ba/F3 V617F tox 67, BaF3 parental 59 (no result: APP transl inh)
CC(C)N(C(=S)Nc1cccc(C(F)(F)F)c1)C(C)c1ccccn1 (stereo unspecified)	none
CCN1/C(=C/c2cc[n+](C)cc2)C=Cc2cc(C)ccc21	Ba/F3 V617F tox 99.4, BaF3 parental 73.3 (no result: aSyn 5UTR inh)
CCOC(=O)C(=NC(C)CC)NNc1cccc(C(F)(F)F)c1 (stereo unspecified)	none
COc1ccccc1-n1cnc2cc(NCc3ccccc3O)ccc21	none (no result: APP transl inh)
COc1cccc(CNC(=O)CN2C(=O)COc3ccc(S(=O)(=O)N4CCOCC4)cc32)c1	none (no result: APP transl inh, Ba/F3 V617F tox, BaF3 parental)
CN1C=C/C(=C\c2cc[n+](C)c3ccccc23)c2ccccc21	aSyn 5UTR inh 74, BaF3 parental 51
COc1cccc(/C=N/Nc2cc(N3CCOCC3)ncn2)c1O	aSyn 5UTR inh 72.2 (no result: APP transl inh, Ba/F3 V617F tox, BaF3 parental)
Cc1c(C)c2ccc(OCC(=O)N(C)C)c(C)c2oc1=O	none
CC(NC(=O)CCc1nnc(-c2ccc(-c3ccccc3)cc2)o1)c1nccs1 (stereo unspecified)	aSyn 5UTR inh 89.4
CC(=O)c1coc2c1cc(O)c1ccccc12	none
O=C(Nc1nc2ccccc2[nH]1)c1ccc(F)cc1	none
CCOCC(O)CNc1ccccc1 (stereo unspecified)	none
ON/C=N/C(=S)Nc1ncc(C(F)(F)F)cc1Cl	Ba/F3 V617F tox 56, BaF3 parental 62
COc1ccc(-c2nc(-c3cccs3)no2)cc1	aSyn 5UTR inh 83 (no result: APP transl inh)
CCOC(=O)C1=C(C)C2C3C(=O)N(c4cc(C)ccc4C)C(=O)C3C1(C)C1C(=O)N(c3cc(C)ccc3C)C(=O)C21 (stereo unspecified)	APP transl inh 75
COc1cc(NCCCC(C)N)c2ncccc2c1 (stereo unspecified)	Ba/F3 V617F tox 41, BaF3 parental 36
O=C1CN(C(=O)COc2cccc(F)c2)c2ccccc2N1	none
O=S(=O)(Nc1cc(Sc2cccc3cccnc23)c(O)c2ccccc12)c1ccc(F)cc1	APP transl inh 78, IEC-6 tox 51
CC1(C)C2CCC1(C)C(OCCNCCOC(=O)Nc1ccccc1)C2 (stereo unspecified)	none (no result: APP transl inh)
Cc1ccnc(NS(=O)(=O)c2ccc(NC(=O)COc3ccccc3)cc2)n1	aSyn 5UTR inh 68
Cc1cccc(NC(=S)N/N=C/c2c[nH]c3ccccc23)c1	APP transl inh 86
Cc1ccccc1N=C(NO)c1nonc1N	none
Cc1ccc(-n2c(C)cc(C)c(C#N)c2=O)cc1Cl	APP transl inh 62
Cc1ccccc1CN1CCN(C(=O)c2ccc(F)cc2)CC1	none (no result: APP transl inh, Ba/F3 V617F tox, BaF3 parental)
S=C1SCN(Cc2cccnc2)CN1Cc1cccnc1	Ba/F3 V617F tox 86, BaF3 parental 51 (no result: APP transl inh)
COc1ccc(OC)c(C(=O)NC2CC(C)(C)Cc3c2cnn3-c2ccccc2)c1 (stereo unspecified)	aSyn 5UTR inh 67 (no result: APP transl inh, Ba/F3 V617F tox, BaF3 parental)
C=CCC1(Cl)C(=O)C(Cl)=C(N2CCN(C)CC2)C1(OC)OC (stereo unspecified)	none (no result: APP transl inh)
Cc1ccc(NC(=O)CS(=O)CC(=O)Nc2cnc3ccccc3c2)cc1Cl (stereo unspecified)	none (no result: APP transl inh, Ba/F3 V617F tox, BaF3 parental)
CCC(C(=O)c1ccccc1)N(C(=O)c1ccccc1Cl)N1C(=O)C2C3C=CC(C3)C2C1=O (stereo unspecified)	BaF3 parental 95
COc1cc(-c2ccc(=O)[nH]n2)ccc1OC(F)F	aSyn 5UTR inh 86.7 (no result: APP transl inh)
CC1CCCN(C(=O)CN2C(=O)CSc3ccc(S(=O)(=O)N4CCOCC4)cc32)C1 (stereo unspecified)	none (no result: APP transl inh, Ba/F3 V617F tox, BaF3 parental)
Cc1cnc(C(=O)OCC(=O)NC(C)C)cn1	BaF3 parental 51.3
O=C(N/N=C/c1ccsc1)c1cc(-c2ccncc2)nc2ccccc12	APP transl inh 60
C/C(=N\NC(=O)c1ccc(Cl)c(Cl)c1)c1ccc(Br)s1	APP transl inh 52, aSyn 5UTR inh 91
CCCCOc1ccc(C(=O)NCc2ccccn2)cc1	APP transl inh 47.5
Cn1c(=O)oc2cc(S(=O)(=O)N3CCCC(C(=O)Nc4ccccn4)C3)ccc21 (stereo unspecified)	none
O=C(c1nn2c(C(F)(F)F)cc(-c3ccco3)nc2c1Br)N1CCCc2ccccc21	aSyn 5UTR inh 92.9
COc1ccc(C/C(C)=N/NC(=O)C2COc3ccccc3O2)cc1 (stereo unspecified)	none
CCCn1nc(NS(=O)(=O)c2cccc3nonc23)c2cc3ccccc3nc21	none (no result: APP transl inh, Ba/F3 V617F tox, BaF3 parental)
O=C(Nc1nc2ccccc2[nH]1)c1ccc(Cl)cc1	aSyn 5UTR inh 66 (no result: APP transl inh, Ba/F3 V617F tox, BaF3 parental)
CC1CCCCC1NC(=O)COc1ccc(-n2cnnn2)cc1 (stereo unspecified)	none
COc1ccc(-c2cc(=O)c3c(O)c(OC)c(O)cc3o2)cc1	aSyn 5UTR inh 70.2
